Source: PubChem BioAssay (NCI)
Compounds without any hit were thinned out: in the full panel of roughly 83,000, 20% have a hit.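 Negative percent growth values reflect cell death: -40 means 40% of the cells present at the start died, and -100 means all died.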 Values without a mark were called inactive. Active and inactive are the calls of the source. The calls were made as follows: active = growth percent below 10; inactive = the rest.

Tests used:
Experiment in all cases: NCI-60 one-dose screen, 48 h (100 = growth as untreated, 0 = no growth, -100 = all killed)
Conditions in all cases: 10 µM
[1] = tested on: NCI-H23 lung
[2] = tested on: NCI-H226 lung
[3] = tested on: HOP-62 NSCLC
[4] = tested on: NCI-H460 lung
[5] = tested on: HOP-92 NSCLC
[6] = tested on: NCI-H522 lung
[7] = tested on: A549/ATCC NSCLC
[8] = tested on: 786-0 renal
[9] = tested on: COLO 205 colon

CCC(CC)n1c(C)cc(=O)n1C(CC)CC
growth [1]: 101% | growth [2]: 99.1% | growth [3]: 96.1% | growth [4]: 103% | growth [5]: 99.9% | growth [6]: 106% | growth [7]: 101% | growth [8]: 105% | growth [9]: 115%

COc1cc(C2C(C#N)=C(N)Oc3cc(O)ccc32)cc(OC)c1OC (configuration not stated)
growth [1]: 30.7% | growth [2]: 68.4% | growth [3]: 53.2% | growth [4]: 9.65% (active) | growth [5]: 49.7% | growth [6]: 1.54% (active) | growth [7]: 21.4% | growth [8]: 40.6% | growth [9]: 8.35% (active)

OCC1OC(n2ccc3c(NO)ncnc32)C(O)C1O (configuration not stated)
growth [1]: -56.3% (active) | growth [2]: -10.3% (active) | growth [3]: -21.6% (active) | growth [4]: -27.7% (active) | growth [5]: -16.3% (active) | growth [6]: -30.1% (active) | growth [7]: -10.9% (active) | growth [8]: -7.13% (active) | growth [9]: -91.1% (active)

CS(=O)(=O)c1nccc(-c2c(-c3ccc(OCCc4ccccc4)cc3)nc3sccn23)n1
growth [1]: 91.8% | growth [2]: 44.8% | growth [3]: 104% | growth [4]: 101% | growth [5]: 75.8% | growth [6]: 94% | growth [7]: 101% | growth [8]: 99.3% | growth [9]: 115%

CCOC(=O)C1=CSC2=NC3=C(CCC/C3=C\c3ccc(Cl)cc3)C(c3ccc(Cl)cc3)N12 (configuration not stated)
growth [1]: 83.8% | growth [2]: 92.2% | growth [3]: 115% | growth [4]: 102% | growth [5]: 96.2% | growth [6]: 93.5% | growth [7]: 96.5% | growth [8]: 101% | growth [9]: 105%

O=C1/C=C/[C@@H](O)[C@@H]2C[C@@H](O)C[C@H]2/C=C/CCC[C@H](C(F)(F)F)O1
growth [1]: -30.8% (active) | growth [2]: -46.7% (active) | growth [3]: 33% | growth [4]: 59.2% | growth [5]: -2.27% (active) | growth [6]: -27.6% (active) | growth [7]: 33.4% | growth [8]: -11.6% (active) | growth [9]: -44.6% (active)

Cc1ccc(Cl)cc1NC(=O)CCl
growth [1]: 74.2% | growth [2]: 99.4% | growth [3]: 108% | growth [4]: 98.4% | growth [5]: 92.1% | growth [6]: 55.6% | growth [7]: 89.9% | growth [8]: 81.2% | growth [9]: 110%

C[n+]1c2ccccc2nc2ccccc21
growth [1]: -9.78% (active) | growth [2]: 42.2% | growth [3]: -18.8% (active) | growth [4]: 17.3% | growth [5]: -10.7% (active) | growth [6]: -39.4% (active) | growth [7]: 24.1% | growth [8]: 10.9% | growth [9]: -25.3% (active)

COc1ccc(/C=C2\CCCC3=C2NC(N)=NC3c2ccc(OC)cc2)cc1 (configuration not stated)
growth [1]: 94.1% | growth [2]: 77.3% | growth [3]: 110% | growth [4]: 99.2% | growth [5]: 68.6% | growth [6]: 77.3% | growth [7]: 89.4% | growth [8]: 106% | growth [9]: 112%

Cc1ccc(NCCN(C)CC(C)O)c2c(=O)c3ccc(Cl)cc3sc12 (configuration not stated)
growth [1]: 65.7% | growth [2]: 85.3% | growth [3]: 87.1% | growth [4]: 0.284% (active) | growth [5]: 34.3% | growth [6]: 57.4% | growth [7]: 39.6% | growth [8]: 47.3% | growth [9]: -78% (active)

CCOC(=O)c1cc(C(=O)c2cc(OC)cc(OC)c2)n2ncc3ccccc3c12
growth [1]: 41.9% | growth [2]: 59.1% | growth [3]: 42.6% | growth [4]: 7.07% (active) | growth [5]: 32.4% | growth [6]: 2.64% (active) | growth [7]: 17.9% | growth [8]: 5.34% (active) | growth [9]: 19.1%

O=C1c2ccccc2C(=O)c2c1ccc(C(Br)Br)c2Cl
growth [1]: 8.26% (active) | growth [2]: 80.4% | growth [3]: 96% | growth [4]: 78% | growth [5]: 42.7% | growth [6]: -72.9% (active) | growth [7]: 88.3% | growth [8]: -78.9% (active) | growth [9]: -33.4% (active)

O=C(CN(C1CCCCC1)C1CCCCC1)Nc1ccc(S(=O)(=O)c2ccc(NC(=O)CN(C3CCCCC3)C3CCCCC3)cc2)cc1
growth [1]: -36.6% (active) | growth [2]: 0.397% (active) | growth [3]: -21.4% (active) | growth [4]: -9.66% (active) | growth [5]: -86.7% (active) | growth [6]: -74.4% (active) | growth [7]: 2.61% (active) | growth [8]: -82.7% (active) | growth [9]: -70.6% (active)

COc1cc2c(cc1NC(=O)C(F)(F)F)-c1ccc(NC(=O)C(F)(F)F)cc1C2
growth [1]: 86.9% | growth [2]: 47.9% | growth [3]: 45.4% | growth [4]: 97.8% | growth [5]: 90.3% | growth [6]: 99.2% | growth [7]: 92.2% | growth [8]: 98.6% | growth [9]: 112%

CC(=O)OC1CC2C(C)(C)CCC[C@]2(C)C2=C1C(O)=C(C(C)C)C(=O)C2=O (some centres not stated)
growth [1]: 9.91% (active) | growth [2]: -71.1% (active) | growth [3]: -40.3% (active) | growth [4]: -39.8% (active) | growth [5]: -79.2% (active) | growth [6]: 58.6% | growth [7]: 6.64% (active) | growth [8]: -3.43% (active) | growth [9]: -38.5% (active)

O=C1c2ccccc2C(=O)c2c1ccc1c(=O)n(-c3ccccc3C(F)(F)F)nnc21
growth [1]: 3.9% (active) | growth [2]: 35.9% | growth [3]: 23.8% | growth [4]: 5.82% (active) | growth [5]: 37.1% | growth [6]: 16.7% | growth [7]: 13.1% | growth [8]: 60.5% | growth [9]: 8.51% (active)

CC(CN(C)C)Oc1ccc(OC(C)CN(C)C)c2c1C(=O)c1ccccc1C2=O (configuration not stated)
growth [1]: 41.6% | growth [2]: 44.5% | growth [3]: 49.3% | growth [4]: 17.2% | growth [5]: 49.1% | growth [6]: 41.1% | growth [7]: 22.5% | growth [8]: 51% | growth [9]: 3.02% (active)

COc1ccc(/C=C2\CCCC3=C2N=C2SC(C)=CN2C3c2ccc(OC)cc2)cc1 (configuration not stated)
growth [1]: 90.3% | growth [2]: 94.1% | growth [3]: 104% | growth [4]: 104% | growth [5]: 93.8% | growth [6]: 89.6% | growth [7]: 90.7% | growth [8]: 104% | growth [9]: 115%

CN1CCN(CCCn2c(=O)c3sc4ncccc4c3n3nnc(-c4ccccc4)c23)CC1
growth [1]: 77.3% | growth [2]: 108% | growth [3]: 21.7% | growth [4]: -77.1% (active) | growth [5]: 48.9% | growth [6]: -83.9% (active) | growth [7]: 12% | growth [8]: 5.36% (active) | growth [9]: -96.5% (active)

Cc1c(C(N)=O)sc2c1c(=O)n(Cc1ccccc1)c1nnc(-c3ccc(Br)cc3)n21
growth [1]: 39% | growth [2]: 26.6% | growth [3]: 37.7% | growth [4]: 4.4% (active) | growth [5]: 43.4% | growth [6]: 47.9% | growth [7]: 10.1% | growth [8]: -15.5% (active) | growth [9]: 16.8%

CC[C@@H](C(=O)[C@H](C)[C@H](O)[C@@H](C)[C@H]1O[C@H]([C@@H](CC)C(=O)N(CC)CC)CC[C@H]1C)C1O[C@]2(C=C[C@@H](O)[C@]3(CC[C@@](C)([C@H]4CC[C@](O)(CC)[C@H](C)O4)O3)O2)[C@H](C)C[C@@H]1C (some centres not stated)
growth [1]: 18.6% | growth [2]: 7.49% (active) | growth [3]: 16.7% | growth [4]: 12.5% | growth [5]: -26.2% (active) | growth [6]: 5.16% (active) | growth [7]: 20.9% | growth [8]: 33.5% | growth [9]: -20.2% (active)

O=C1C=C(Nc2cccc(Br)c2)c2ccccc2C1=O
growth [1]: 41.1% | growth [2]: 91.3% | growth [3]: 41.9% | growth [4]: 12.7% | growth [5]: 39.1% | growth [6]: 27.3% | growth [7]: 16.7% | growth [8]: 60.2% | growth [9]: 104%

O=C(CCl)Nc1ccc(Cc2ccc(NC(=O)CCl)cc2)cc1
growth [1]: -10.4% (active) | growth [2]: -16.2% (active) | growth [3]: 33.2% | growth [4]: -29.3% (active) | growth [5]: 46.3% | growth [6]: -81% (active) | growth [7]: 25.3% | growth [8]: -20.2% (active) | growth [9]: -56.1% (active)

CN1CCN(CC(=O)Nc2cccc(-n3cc(-c4ccncc4)c(-c4ccc(Cl)c(O)c4)n3)c2)CC1
growth [1]: 50.4% | growth [2]: 74.3% | growth [3]: 58.6% | growth [4]: 13.3% | growth [5]: 15.4% | growth [6]: 18.1% | growth [7]: 29.3% | growth [8]: 33.6% | growth [9]: 13.5%

CC[C@@H](C(=O)[C@H](C)[C@H](O)[C@@H](C)[C@H]1O[C@H]([C@@H](CC)C(=O)O)CC[C@H]1C)C1O[C@]2(C=C[C@@H](O)[C@]3(CC[C@@](C)([C@H]4CC[C@](O)(CC)[C@H](C)O4)O3)O2)[C@H](C)C[C@@H]1C (some centres not stated)
growth [1]: 13.4% | growth [2]: 21.4% | growth [3]: 36.9% | growth [4]: 11.4% | growth [5]: 24% | growth [6]: -4.35% (active) | growth [7]: 20.8% | growth [8]: 27.1% | growth [9]: 8.73% (active)

Cc1c(O)c(=O)ccn1C1CCC(CC2CCC(n3ccc(=O)c(O)c3C)CC2)CC1 (configuration not stated)
growth [1]: 39.5% | growth [2]: 42.1% | growth [3]: 36.2% | growth [4]: 12.5% | growth [5]: 51.8% | growth [6]: 31.3% | growth [7]: 46.4% | growth [8]: 46.5% | growth [9]: 23.5%

CCOC(=O)c1cc(C(=O)c2cc(OC)c(OC)c(OC)c2)n2c1ccc1c3cccnc3ccc12
growth [1]: 77.4% | growth [2]: 82.3% | growth [3]: 61.9% | growth [4]: 82.2% | growth [5]: 55.5% | growth [6]: 22.8% | growth [7]: 64% | growth [8]: 78.5% | growth [9]: 36.6%

Cc1ccc(C(C)C)c(O)c1NC(=O)OC(C)C
growth [1]: 96.2% | growth [2]: 99.4% | growth [3]: 91.6% | growth [4]: 102% | growth [5]: 75.7% | growth [6]: 84.8% | growth [7]: 104% | growth [8]: 92.3% | growth [9]: 99.6%
